The list is not random: actives were taken first. Their share in the collection is about 21%.
Pf growth 96h: P. falciparum growth inhibition at 96 hour, primary screen for plastid delayed-death inhibitors. P. falciparum luciferase reporter growth, 96 h. Potency, µM (titrated, usually from 28.7 µM), usual class: inhibitors. 6.9% of 320,000 active. AID 504834
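Compounds incubated with erythrocytes infected by luciferase-expressing P. falciparum (2% hematocrit, 0.05% parasitemia final) for 96 hours, 37 C in 5% CO2. Growth inhibition scored as decreased luciferase luminescence.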
NS1 inh: influenza NS1 inhibition; Potency, µM (titrated, usually from 46.1 µM); 0.4% of 270,000 active; AID 2326; calls by dose curve; note: actives are rising curves; nearly all actives have a fitted effect of over 50% in size
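In this qHTS, NS1 from influenza A is expressed in budding yeast, where it slows growth. Cells are switched from glucose to 2% galactose medium (pH 6.0, -URA), treated with compound, and growth recovery is read at OD600.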
Pf growth 48h: inhibits P. falciparum growth in the first generation, 48 h; P. falciparum luciferase growth in erythrocytes, 48 h; 5.9% of 310,000 active; Potency, µM (highest dose often 28.7 µM), actives largely listed as inhibitors; AID 504832
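Luminescence readout; reporter = integrated firefly luciferase in P. falciparum. RBC culture at 2% hematocrit, 0.1% parasitemia final, 37 C/5% CO2; decreased signal taken as growth inhibition.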
CHX counter: affects cycloheximide protein synthesis inhibition readout, counter-screen | AID 2314 | 12% of 300,000 active | max response, % | cell reporter, cycloheximide protein synthesis inhibition counterscreen; in the data active = max response mostly above about 13%, no sharp cut-off; inactive = mostly below about 14%; note: read at 38.3 µM for the half of the compounds with a filed dose
Giardia FBPA inh: inhibitors of Giardia lamblia fructose-1,6-bisphosphate aldolase. A8B2U2. AID 2451. purified Giardia FBPA. 0.71% of 290,000 active. Potency, µM (highest dose often 59.6 µM), hits mostly inhibitors; note: nearly all actives have a fitted effect of over 55% in size
Target sequence (A8B2U2 whole entry, looked up): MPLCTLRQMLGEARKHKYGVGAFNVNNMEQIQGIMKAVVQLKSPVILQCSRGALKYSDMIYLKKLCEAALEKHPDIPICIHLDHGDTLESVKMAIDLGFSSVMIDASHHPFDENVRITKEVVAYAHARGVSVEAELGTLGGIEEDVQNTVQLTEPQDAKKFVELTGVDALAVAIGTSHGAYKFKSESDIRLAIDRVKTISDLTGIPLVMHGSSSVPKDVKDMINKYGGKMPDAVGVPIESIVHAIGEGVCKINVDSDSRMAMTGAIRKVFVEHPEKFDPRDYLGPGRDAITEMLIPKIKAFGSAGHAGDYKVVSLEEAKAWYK
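40 nM FBPA preincubated 10 min at RT with compound (up to 57.5 uM final), then substrate plus GAPDH/TPI/NAD/arsenate coupling and diaphorase/resazurin added. Fluorescence read after 20 min at RT, 525/598 nm.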
Shiga inhibitor: inhibitors of Shiga toxin in Vero cells. Vero cells, Shiga toxin protein synthesis inhibition reporter. inhibition, % at 38.7 µM. 9.2% of 290,000 active; in the data active = inhibition mostly above about 28%, no sharp cut-off; inactive = mostly below about 43%
Each line names hits and unclear results; the compound was inactive in the other large screens. Unless noted, calls come from the whole dose curve; as a rule, active = well fitted curve in the direction sought with a large enough effect; inconclusive = small, poorly fitted or top-dose-only effect, or another doubt; inactive = no such curve, though single readings can be large; an effect the other way counts as inactive or inconclusive.

CC(C)(C)c1csc(Sc2ccc([N+](=O)[O-])cn2)n1	Pf growth 96h inconclusive, Pf growth 48h 13.1µM, CHX counter 22.6, Shiga inhibitor 50.2
Cc1ccc(CNC(=O)c2ccccc2-n2cnnn2)cc1	none
Cc1ccc(O)c(-c2cc(C(F)(F)C(F)F)nc(-c3ccccc3)n2)c1	Pf growth 96h 8.3µM, NS1 inh inconclusive, Pf growth 48h inconclusive
O=C(Nc1ccccc1Cl)c1ccc(-n2cccn2)c([N+](=O)[O-])c1	Pf growth 96h inconclusive, Shiga inhibitor 41.5
Cc1nnc(SCc2nnc(-c3cccs3)o2)s1	CHX counter 37 (no result: NS1 inh)
COc1cc(/C=C/C(=O)NCCc2ccc(S(N)(=O)=O)cc2)ccc1OCC#N	Pf growth 96h 12µM, Pf growth 48h inconclusive
CCN1C(=O)[C@H]2[C@H]3[C@H](O)[C@H](O)C/C(=N/NC(=O)OCc4ccccc4)[C@@H]3CC[C@@H]2C1=O	none (no result: Pf growth 96h, NS1 inh, Pf growth 48h, CHX counter, Shiga inhibitor)
O=C(CCc1ccccc1)NCCCNC(=O)CCc1ccccc1	Pf growth 48h inconclusive (no result: NS1 inh, CHX counter, Giardia FBPA inh, Shiga inhibitor)
CCn1cc([N+](=O)[O-])c(C(=O)NCc2ccc3c(c2)OCO3)n1	Pf growth 96h inconclusive
COc1ccc(C(=O)Oc2cc(N)n(S(=O)(=O)c3ccc(C)cc3)n2)cc1	Pf growth 96h inconclusive
O=C(/C=C/c1ccccc1)NCCCNC(=O)/C=C/c1ccccc1	Pf growth 96h 8.3µM, Pf growth 48h inconclusive (no result: NS1 inh)
CC(C)CCn1c(O)c(N=Nc2ccccn2)c2ccccc21	Pf growth 96h inconclusive, Pf growth 48h inconclusive
COc1ccc(CCNC(=O)c2cccs2)cc1OC	none
CCCNC(=O)CN1C(=O)c2ccccc2Sc2ncccc21	none
CC1Cc2ccccc2N1C(=O)CSc1nc2ccccc2s1 (stereo not given)	Pf growth 96h inconclusive, CHX counter 24, Shiga inhibitor 41
Cn1ccsc1=NC(=O)c1ccc(OC(F)(F)F)cc1	CHX counter 35.9, Shiga inhibitor 82.6
CC(=O)N[C@@H](CSC/C=C(\C)CCC=C(C)C)C(=O)O	none (no result: Pf growth 96h, NS1 inh, Pf growth 48h, CHX counter, Shiga inhibitor)
Cc1ccc2nccc(C(=O)N3CCCC(N4CCN(c5ccc(F)cc5)CC4)C3)c2c1 (stereo not given)	Pf growth 48h inconclusive (no result: Giardia FBPA inh)
NCCS(=O)O	none (no result: Pf growth 96h, Pf growth 48h, CHX counter, Shiga inhibitor)
COc1ccc(S(=O)(=O)CCC(=O)Nc2cccc(OC)c2)cc1	Pf growth 96h inconclusive (no result: NS1 inh)
N=C1/C(=C\c2ccc(OC(=O)c3ccc(F)cc3)cc2)C(=O)N=C2SC(N3CCOCC3)=NN12	Pf growth 96h 1.65µM
N#CCCn1c(=O)c(-c2cccs2)nc2cnc(N3CCNCC3)nc21	none (no result: Pf growth 96h, NS1 inh, Pf growth 48h, CHX counter, Shiga inhibitor)
COc1ccc(CNC[C@@H](CCCCN(C)Cc2ccc(OC)cc2)N2C[C@H](c3ccccc3)N(CCc3ccc(Cl)c(Cl)c3)C(=O)C2=O)cc1	Pf growth 96h 2.33µM, Pf growth 48h 1.65µM
Cc1ccc(-c2cc(Cc3ccccc3)c(=O)[nH]n2)cc1	none
O=C(NC(=S)N1CCN(c2nc(-c3ccccc3)cs2)CC1)c1cccnc1	Pf growth 96h inconclusive, Pf growth 48h 10µM
Cc1ccccc1Cn1ccc(NC(=O)c2cc3ncc(Br)cn3n2)n1	Pf growth 96h inconclusive
O=C(NN=C1CCCCCC1)c1ccncc1	Pf growth 96h inconclusive (no result: Giardia FBPA inh)
CN(C)C(=O)CSc1nc2ccc(C(=O)c3ccccc3)cc2[nH]1	Pf growth 96h inconclusive, CHX counter 23 (no result: Shiga inhibitor)
CC(c1ccon1)N(C)C(=O)CCc1nnc(C2(c3ccc(Cl)cc3)CCC2)o1 (stereo not given)	CHX counter 21, Shiga inhibitor 48
COc1cc(C(=O)Nc2ccc(-c3nnc(-c4ccco4)o3)cc2)cc(OC)c1OC	Pf growth 48h inconclusive (no result: Giardia FBPA inh)
CCC(C(=O)Nc1ccccc1OC)n1c(C(=O)OC)cc2ccsc21 (stereo not given)	Pf growth 96h inconclusive, Pf growth 48h 11.7µM
COC(=O)c1ccc(C(/C=C/[C@@H](C)C(=O)NCc2ccccc2)NC(=O)OCc2ccccc2)cc1 (stereo not given in full)	none (no result: Pf growth 96h, NS1 inh, Pf growth 48h, CHX counter, Shiga inhibitor)
CSc1c(CC(=O)Nc2ccccc2)n(Cc2ccccc2)c2ccccc12	Pf growth 96h inconclusive, Pf growth 48h 11.7µM
COC(=O)c1cc(S(=O)(=O)NCc2cccs2)c[nH]1	Pf growth 96h 12µM
CCOc1ccc(Nc2oc(-c3ccco3)nc2C#N)cc1	Pf growth 96h inconclusive, CHX counter 33
O=C(Nc1ccc(Br)cc1)Nc1ccccc1Cl	CHX counter 68, Shiga inhibitor 103
OCCN1CCN(C(c2cccs2)c2ccc3cccnc3c2O)CC1 (stereo not given)	Pf growth 48h 2.1µM, Giardia FBPA inh inconclusive
Cc1cc2ccccc2c(=O)n1CC(=O)NC1CCCCCC1	none
Cc1ccc2cc(CN(c3ccccc3C)S(=O)(=O)c3ccccc3)c(=O)[nH]c2c1	Pf growth 96h inconclusive
O=C(Nc1nccs1)c1ccc(Br)o1	CHX counter 33, Shiga inhibitor 69
O=C(c1n[nH]c2ccccc12)N1CCN(S(=O)(=O)c2ccccc2)CC1	Pf growth 96h 7.4µM, Pf growth 48h 5.2µM (no result: NS1 inh, CHX counter, Giardia FBPA inh, Shiga inhibitor)
COc1ccc(CCNC(=O)CC2Nc3cc(C)c(C)cc3NC2=O)cc1OC (stereo not given)	NS1 inh inconclusive, Pf growth 48h 13µM (no result: Pf growth 96h)
COc1ccc2nc(SCC(=O)NCc3ccc(S(N)(=O)=O)cc3)[nH]c2c1	Pf growth 96h inconclusive
C[C@@H]1CCC(=O)N(CC[C@H](Sc2ccccc2)c2ccccc2)CC1	Pf growth 96h inconclusive, Pf growth 48h inconclusive, CHX counter 10
O=C1CN(C(=O)OCc2ccccc2)c2ccccc2N1	Pf growth 96h inconclusive, CHX counter 26.2
Cc1cc(C)c(S(=O)(=O)Nc2nnc(C(C)C)s2)c(C)c1	Pf growth 96h inconclusive, Giardia FBPA inh inconclusive
COc1ccccc1-c1cn(S(=O)(=O)c2ccc(C)cc2)nc1N	none
C/C(=N\NC(=O)c1cc(C)nc2ccccc12)c1ccco1	Pf growth 48h inconclusive
Cc1nnc(SCC(=O)N2c3ccccc3CC2C)s1 (stereo not given)	none (no result: Pf growth 96h)
O=C(O)c1cccc(Nc2ccnc(Nc3cccc(C(=O)O)c3)n2)c1	CHX counter 29, Shiga inhibitor 79 (no result: Pf growth 48h)
COC(=O)c1cc2n3ccccc3c(C)c(-c3ccccc3)c-2c1C(=O)OC	Pf growth 96h 9.3µM (no result: Pf growth 48h)
Cc1ccc(C)c(Nc2nc(N)c3ccccc3n2)c1	CHX counter 26, Shiga inhibitor 73 (no result: NS1 inh)
COc1ccc(NC(=O)CCCn2c(=O)[nH]c3ccccc3c2=O)cc1	Pf growth 48h 2.3µM
CC1SC(=NC(=O)c2ccncc2)NC1=O (stereo not given)	none
O=C(c1cc(COc2ccc(F)cc2Cl)on1)N1CCCCCC1	CHX counter 53, Shiga inhibitor 89 (no result: Giardia FBPA inh)
CCOC(=O)C1CCCN(C(=O)c2ccc3c(c2)OCO3)C1 (stereo not given)	none (no result: Pf growth 96h)
Oc1ccc(Cl)cc1Cc1cc(Cl)ccc1O	Pf growth 96h inconclusive, Pf growth 48h inconclusive
Oc1ccccc1C1=Nc2ncnn2C(c2ccc(F)cc2)C1 (stereo not given)	Pf growth 96h 12µM
